Tests used:
Assay in all cases: DAPPL (digital affinity profiling via proximity ligation, sequencing); 10 mM Tris-HCl pH 7.5, 50 mM NaCl, 1 mM DTT, 4% glycerol, room temperature, 30 min; GST-TFs on glutathione beads, 16-mer random dsDNA library, 0.1% formaldehyde crosslink after washing; high values mean tight binding
FLI1 = molecular target: T1, FLI1 (Homo sapiens, UniProt Q01543 1-452); details: protein: recombinant; tags: N-terminal GST; dsDNA, one strand shown
T1 sequence: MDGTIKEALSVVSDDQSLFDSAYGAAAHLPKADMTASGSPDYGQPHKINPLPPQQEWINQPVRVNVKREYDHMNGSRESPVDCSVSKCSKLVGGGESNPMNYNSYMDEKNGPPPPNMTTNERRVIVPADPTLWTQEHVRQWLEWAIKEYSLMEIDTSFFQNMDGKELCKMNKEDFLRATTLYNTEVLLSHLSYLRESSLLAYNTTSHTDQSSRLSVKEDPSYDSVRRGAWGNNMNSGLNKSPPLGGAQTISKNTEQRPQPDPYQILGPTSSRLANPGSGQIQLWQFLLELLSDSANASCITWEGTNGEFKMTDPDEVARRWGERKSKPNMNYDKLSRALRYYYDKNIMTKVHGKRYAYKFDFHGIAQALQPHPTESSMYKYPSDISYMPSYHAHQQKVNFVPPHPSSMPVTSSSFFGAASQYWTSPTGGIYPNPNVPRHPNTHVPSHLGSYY
How it was run: (§1)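 A tag-only sample was pooled with DNA-barcoded human transcription factors that had been expressed in yeast as GST fusions and captured on glutathione beads. The pools were incubated for 30 min at room temperature with 200 nmole of a random double-stranded 16-mer DNA library in Tris/NaCl/DTT/glycerol buffer, then washed, crosslinked with 0.1% formaldehyde, proximity-ligated (BsaI/T4 ligase, 1 h, 37 °C), PCR-amplified and sequenced on an Illumina NextSeq500. Binding signal is each hexamer's read frequency for a factor divided by its frequency for the tag-only sample.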

ELK1 = molecular target: T2, ELK1 (Homo sapiens, UniProt P19419 1-428); details: protein: recombinant; tags: N-terminal GST; dsDNA, one strand shown
T2 sequence: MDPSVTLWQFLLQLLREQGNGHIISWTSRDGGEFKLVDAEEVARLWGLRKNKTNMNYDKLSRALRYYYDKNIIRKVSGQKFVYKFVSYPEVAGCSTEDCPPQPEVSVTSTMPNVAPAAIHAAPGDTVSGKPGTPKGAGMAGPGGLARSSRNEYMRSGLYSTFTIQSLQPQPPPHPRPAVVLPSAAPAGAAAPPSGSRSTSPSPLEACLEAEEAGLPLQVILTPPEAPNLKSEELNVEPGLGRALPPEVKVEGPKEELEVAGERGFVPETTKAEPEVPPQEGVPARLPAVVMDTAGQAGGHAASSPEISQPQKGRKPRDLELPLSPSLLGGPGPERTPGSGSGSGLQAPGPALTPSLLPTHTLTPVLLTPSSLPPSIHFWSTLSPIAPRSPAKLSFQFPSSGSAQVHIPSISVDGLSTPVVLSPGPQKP
How it was run: as §1

GABPA = molecular target: T3, GABPA (Homo sapiens, UniProt Q06546 1-454); details: protein: recombinant; tags: N-terminal GST; dsDNA, one strand shown
T3 sequence: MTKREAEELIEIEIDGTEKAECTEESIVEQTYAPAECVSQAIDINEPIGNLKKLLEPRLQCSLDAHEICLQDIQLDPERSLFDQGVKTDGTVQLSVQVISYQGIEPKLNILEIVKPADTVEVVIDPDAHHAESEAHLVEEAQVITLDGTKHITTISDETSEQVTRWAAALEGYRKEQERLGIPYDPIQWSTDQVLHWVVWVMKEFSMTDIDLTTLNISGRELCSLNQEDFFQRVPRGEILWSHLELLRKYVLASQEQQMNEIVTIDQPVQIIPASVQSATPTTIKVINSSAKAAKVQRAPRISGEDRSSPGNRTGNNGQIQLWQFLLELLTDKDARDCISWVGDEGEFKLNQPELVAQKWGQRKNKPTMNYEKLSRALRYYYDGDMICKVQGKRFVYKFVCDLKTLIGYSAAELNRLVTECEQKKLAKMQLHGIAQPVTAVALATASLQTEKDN
How it was run: as §1

ERG = molecular target: T4, ERG (Homo sapiens, UniProt P11308 1-479); details: protein: recombinant; tags: N-terminal GST; dsDNA, one strand shown
T4 sequence: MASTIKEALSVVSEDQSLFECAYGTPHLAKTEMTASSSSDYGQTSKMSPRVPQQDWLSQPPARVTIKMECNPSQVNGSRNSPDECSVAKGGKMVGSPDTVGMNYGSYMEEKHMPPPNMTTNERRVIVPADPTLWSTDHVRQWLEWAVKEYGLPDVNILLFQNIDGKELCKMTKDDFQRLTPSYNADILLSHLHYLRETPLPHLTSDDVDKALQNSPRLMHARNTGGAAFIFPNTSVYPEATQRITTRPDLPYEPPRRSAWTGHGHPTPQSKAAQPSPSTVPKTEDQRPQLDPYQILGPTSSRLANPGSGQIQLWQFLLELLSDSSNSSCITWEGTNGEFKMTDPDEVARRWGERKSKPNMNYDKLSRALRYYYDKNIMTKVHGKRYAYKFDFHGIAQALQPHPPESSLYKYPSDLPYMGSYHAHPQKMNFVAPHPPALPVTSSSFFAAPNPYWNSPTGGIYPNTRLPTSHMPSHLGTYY
How it was run: as §1

ELF1 = ELF1 (Homo sapiens, UniProt P32519 1-619); details: protein: recombinant; tags: N-terminal GST; dsDNA, one strand shown
ELF1, sequence (P32519 whole entry): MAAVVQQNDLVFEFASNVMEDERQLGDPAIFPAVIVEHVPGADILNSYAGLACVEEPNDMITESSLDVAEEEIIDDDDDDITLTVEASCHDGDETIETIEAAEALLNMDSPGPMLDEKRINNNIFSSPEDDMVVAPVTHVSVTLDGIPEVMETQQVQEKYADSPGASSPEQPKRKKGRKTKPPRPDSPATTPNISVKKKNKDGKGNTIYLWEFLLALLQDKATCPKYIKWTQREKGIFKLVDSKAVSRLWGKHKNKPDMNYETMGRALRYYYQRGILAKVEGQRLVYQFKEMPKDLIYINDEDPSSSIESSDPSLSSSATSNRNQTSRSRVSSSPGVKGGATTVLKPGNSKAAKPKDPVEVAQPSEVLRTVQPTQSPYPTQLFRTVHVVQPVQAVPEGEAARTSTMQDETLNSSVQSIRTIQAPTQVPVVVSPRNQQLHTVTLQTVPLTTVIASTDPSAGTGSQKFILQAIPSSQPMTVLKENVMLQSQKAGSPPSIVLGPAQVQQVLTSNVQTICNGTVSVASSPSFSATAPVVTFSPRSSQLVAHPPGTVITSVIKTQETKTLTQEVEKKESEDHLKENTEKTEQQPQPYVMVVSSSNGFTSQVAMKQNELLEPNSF
How it was run: as §1

EHF = molecular target: T5, EHF (Homo sapiens, UniProt Q9NZC4 1-300); details: protein: recombinant; tags: N-terminal GST; dsDNA, one strand shown
T5 sequence: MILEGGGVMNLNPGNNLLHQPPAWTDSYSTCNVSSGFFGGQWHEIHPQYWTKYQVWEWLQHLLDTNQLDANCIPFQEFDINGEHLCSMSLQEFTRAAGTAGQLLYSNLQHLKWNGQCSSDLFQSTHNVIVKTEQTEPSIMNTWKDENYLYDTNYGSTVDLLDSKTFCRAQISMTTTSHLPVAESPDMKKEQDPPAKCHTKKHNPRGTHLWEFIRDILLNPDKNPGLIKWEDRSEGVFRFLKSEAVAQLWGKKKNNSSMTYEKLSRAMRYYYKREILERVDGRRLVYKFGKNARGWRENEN
How it was run: as §1

SPI1 = SPI1 (Homo sapiens, UniProt P17947 1-270); details: protein: recombinant; tags: N-terminal GST; dsDNA, one strand shown
How it was run: as §1

SPIB = SPIB (Homo sapiens, UniProt Q01892 1-262); details: protein: recombinant; tags: N-terminal GST; dsDNA, one strand shown
SPIB, sequence (Q01892 whole entry): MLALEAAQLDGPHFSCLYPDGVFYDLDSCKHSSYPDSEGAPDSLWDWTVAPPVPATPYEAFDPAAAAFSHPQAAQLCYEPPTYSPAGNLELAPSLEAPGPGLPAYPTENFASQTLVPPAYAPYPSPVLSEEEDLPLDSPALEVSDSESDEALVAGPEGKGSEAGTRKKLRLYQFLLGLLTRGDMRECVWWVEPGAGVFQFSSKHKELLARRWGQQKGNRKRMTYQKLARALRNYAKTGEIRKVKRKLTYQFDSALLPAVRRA
How it was run: as §1

ELK3 = molecular target: T6, ELK3 (Homo sapiens, UniProt P41970 1-407); details: protein: recombinant; tags: N-terminal GST; dsDNA, one strand shown
T6 sequence: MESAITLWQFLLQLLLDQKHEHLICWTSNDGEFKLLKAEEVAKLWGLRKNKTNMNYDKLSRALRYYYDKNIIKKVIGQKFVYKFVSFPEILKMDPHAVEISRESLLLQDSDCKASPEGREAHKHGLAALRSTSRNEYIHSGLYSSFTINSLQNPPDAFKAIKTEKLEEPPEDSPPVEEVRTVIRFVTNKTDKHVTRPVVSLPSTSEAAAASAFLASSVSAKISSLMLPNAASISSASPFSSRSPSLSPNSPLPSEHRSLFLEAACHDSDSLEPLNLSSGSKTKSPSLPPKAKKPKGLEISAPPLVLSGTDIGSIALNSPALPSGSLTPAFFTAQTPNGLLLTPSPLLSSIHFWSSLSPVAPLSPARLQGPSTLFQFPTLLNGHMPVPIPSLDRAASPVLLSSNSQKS
How it was run: as §1

FEV = molecular target: T7, FEV (Homo sapiens, UniProt Q99581 1-238); details: protein: recombinant; tags: N-terminal GST; dsDNA, one strand shown
T7 sequence: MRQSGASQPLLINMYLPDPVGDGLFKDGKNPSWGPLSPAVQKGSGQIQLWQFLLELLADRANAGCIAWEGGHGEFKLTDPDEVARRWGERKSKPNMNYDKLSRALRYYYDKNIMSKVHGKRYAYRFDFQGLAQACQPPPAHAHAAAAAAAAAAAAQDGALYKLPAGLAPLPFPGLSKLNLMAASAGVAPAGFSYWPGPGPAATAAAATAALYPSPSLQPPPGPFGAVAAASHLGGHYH
How it was run: as §1

ETV5 = ETV5 (Homo sapiens, UniProt P41161 1-510); details: protein: recombinant; tags: N-terminal GST; dsDNA, one strand shown
ETV5, sequence (P41161 whole entry): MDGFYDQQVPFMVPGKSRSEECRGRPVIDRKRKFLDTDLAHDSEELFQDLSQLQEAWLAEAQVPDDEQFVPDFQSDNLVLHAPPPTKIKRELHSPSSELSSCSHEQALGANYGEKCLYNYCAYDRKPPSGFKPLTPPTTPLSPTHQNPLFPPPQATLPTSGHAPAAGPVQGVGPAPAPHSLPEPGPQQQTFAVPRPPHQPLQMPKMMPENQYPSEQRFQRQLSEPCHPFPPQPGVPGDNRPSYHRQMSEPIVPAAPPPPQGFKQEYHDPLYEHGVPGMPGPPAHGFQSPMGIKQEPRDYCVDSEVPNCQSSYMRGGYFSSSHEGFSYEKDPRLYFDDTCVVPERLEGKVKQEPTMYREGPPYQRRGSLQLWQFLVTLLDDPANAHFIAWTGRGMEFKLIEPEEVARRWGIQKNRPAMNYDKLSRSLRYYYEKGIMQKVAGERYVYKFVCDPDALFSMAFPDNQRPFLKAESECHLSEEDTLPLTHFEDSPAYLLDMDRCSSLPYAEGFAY
How it was run: as §1

HSF1 = HSF1 (Homo sapiens, UniProt Q00613 1-529); details: protein: recombinant; tags: N-terminal GST; chain copies: 3; dsDNA, one strand shown
HSF1, sequence (Q00613 whole entry): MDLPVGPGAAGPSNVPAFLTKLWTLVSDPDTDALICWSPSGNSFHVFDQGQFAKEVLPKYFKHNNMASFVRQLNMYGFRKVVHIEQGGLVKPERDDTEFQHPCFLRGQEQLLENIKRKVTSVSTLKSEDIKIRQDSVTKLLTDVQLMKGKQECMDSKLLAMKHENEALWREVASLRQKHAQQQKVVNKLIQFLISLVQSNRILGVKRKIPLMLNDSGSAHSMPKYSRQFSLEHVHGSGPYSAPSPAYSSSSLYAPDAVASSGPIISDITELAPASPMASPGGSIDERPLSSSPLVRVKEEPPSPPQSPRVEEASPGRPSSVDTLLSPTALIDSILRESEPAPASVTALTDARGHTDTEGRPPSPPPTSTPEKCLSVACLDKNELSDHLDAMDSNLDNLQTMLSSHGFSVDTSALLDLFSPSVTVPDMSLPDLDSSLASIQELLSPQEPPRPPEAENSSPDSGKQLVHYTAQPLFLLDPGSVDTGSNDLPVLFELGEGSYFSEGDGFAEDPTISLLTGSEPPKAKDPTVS
How it was run: as §1

SPIC = molecular target: T8, SPIC (Homo sapiens, UniProt Q8N5J4 1-248); details: protein: recombinant; tags: N-terminal GST; dsDNA, one strand shown
T8 sequence: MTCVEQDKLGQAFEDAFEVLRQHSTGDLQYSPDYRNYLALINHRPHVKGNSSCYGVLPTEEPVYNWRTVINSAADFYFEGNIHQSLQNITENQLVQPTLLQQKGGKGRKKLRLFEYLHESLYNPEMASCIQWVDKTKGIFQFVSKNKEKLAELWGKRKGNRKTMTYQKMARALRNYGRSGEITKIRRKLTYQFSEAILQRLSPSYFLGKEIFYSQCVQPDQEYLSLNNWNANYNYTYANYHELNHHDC
How it was run: as §1

ELF4 = ELF4 (Homo sapiens, UniProt Q99607 1-663); details: protein: recombinant; tags: N-terminal GST; dsDNA, one strand shown
ELF4, sequence (Q99607 whole entry): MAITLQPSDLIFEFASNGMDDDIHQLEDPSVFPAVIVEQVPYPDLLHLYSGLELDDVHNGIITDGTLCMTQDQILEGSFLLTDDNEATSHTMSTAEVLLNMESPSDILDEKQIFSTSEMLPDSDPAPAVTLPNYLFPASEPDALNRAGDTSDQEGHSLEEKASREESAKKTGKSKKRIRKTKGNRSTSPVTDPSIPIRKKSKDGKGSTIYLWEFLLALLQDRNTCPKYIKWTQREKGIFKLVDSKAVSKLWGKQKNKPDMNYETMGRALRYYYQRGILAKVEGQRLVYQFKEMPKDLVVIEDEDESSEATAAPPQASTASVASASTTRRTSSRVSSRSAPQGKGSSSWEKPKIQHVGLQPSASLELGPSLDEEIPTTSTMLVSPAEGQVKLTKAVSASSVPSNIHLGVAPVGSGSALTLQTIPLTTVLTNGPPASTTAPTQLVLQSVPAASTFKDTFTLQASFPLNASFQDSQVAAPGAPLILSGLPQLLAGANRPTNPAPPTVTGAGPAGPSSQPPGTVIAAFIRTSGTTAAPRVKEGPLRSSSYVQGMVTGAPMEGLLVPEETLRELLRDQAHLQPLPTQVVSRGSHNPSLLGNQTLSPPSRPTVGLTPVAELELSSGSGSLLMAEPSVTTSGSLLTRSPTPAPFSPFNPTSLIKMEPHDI
How it was run: as §1

ELK4 = molecular target: T9, ELK4 (Homo sapiens, UniProt P28324-2 1-405); details: protein: recombinant; tags: N-terminal GST; dsDNA, one strand shown
T9 sequence: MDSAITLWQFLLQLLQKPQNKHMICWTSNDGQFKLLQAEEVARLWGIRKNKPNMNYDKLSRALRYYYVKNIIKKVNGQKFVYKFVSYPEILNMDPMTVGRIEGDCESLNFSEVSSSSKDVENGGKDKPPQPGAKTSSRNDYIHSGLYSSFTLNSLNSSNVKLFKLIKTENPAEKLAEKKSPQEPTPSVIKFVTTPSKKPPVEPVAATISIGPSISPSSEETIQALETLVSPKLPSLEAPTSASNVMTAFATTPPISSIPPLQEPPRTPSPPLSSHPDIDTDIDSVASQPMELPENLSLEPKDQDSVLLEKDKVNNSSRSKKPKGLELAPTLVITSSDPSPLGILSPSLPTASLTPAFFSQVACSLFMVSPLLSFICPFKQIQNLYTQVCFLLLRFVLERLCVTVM
How it was run: as §1

ETV2 = molecular target: T10, ETV2 (Homo sapiens, UniProt O00321 1-342); details: protein: recombinant; tags: N-terminal GST; dsDNA, one strand shown
T10 sequence: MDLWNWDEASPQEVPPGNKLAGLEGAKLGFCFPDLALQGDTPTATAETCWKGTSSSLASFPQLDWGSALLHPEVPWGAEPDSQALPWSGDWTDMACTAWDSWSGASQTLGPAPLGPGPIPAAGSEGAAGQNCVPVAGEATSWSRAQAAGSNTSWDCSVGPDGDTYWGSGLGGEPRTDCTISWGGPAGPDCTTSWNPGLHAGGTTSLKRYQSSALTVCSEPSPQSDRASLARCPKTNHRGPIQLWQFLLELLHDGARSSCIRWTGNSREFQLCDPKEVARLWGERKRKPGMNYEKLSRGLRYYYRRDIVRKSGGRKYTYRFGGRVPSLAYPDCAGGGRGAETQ
How it was run: as §1

ELF3 = molecular target: T11, ELF3 (Homo sapiens, UniProt P78545 1-371); details: protein: recombinant; tags: N-terminal GST; dsDNA, one strand shown
T11 sequence: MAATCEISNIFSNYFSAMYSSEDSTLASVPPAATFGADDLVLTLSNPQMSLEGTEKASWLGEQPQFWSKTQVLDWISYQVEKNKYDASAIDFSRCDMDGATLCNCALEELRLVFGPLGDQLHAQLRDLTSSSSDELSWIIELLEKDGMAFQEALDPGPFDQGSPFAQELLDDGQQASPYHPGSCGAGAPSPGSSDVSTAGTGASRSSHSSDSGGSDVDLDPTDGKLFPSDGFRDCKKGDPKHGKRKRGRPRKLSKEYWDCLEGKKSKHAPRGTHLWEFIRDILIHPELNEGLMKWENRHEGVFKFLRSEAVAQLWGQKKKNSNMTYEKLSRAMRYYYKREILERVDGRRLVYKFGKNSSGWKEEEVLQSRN
How it was run: as §1

ETV1 = ETV1 (Homo sapiens, UniProt P50549 1-477); details: protein: recombinant; tags: N-terminal GST; dsDNA, one strand shown
ETV1, sequence (P50549 whole entry): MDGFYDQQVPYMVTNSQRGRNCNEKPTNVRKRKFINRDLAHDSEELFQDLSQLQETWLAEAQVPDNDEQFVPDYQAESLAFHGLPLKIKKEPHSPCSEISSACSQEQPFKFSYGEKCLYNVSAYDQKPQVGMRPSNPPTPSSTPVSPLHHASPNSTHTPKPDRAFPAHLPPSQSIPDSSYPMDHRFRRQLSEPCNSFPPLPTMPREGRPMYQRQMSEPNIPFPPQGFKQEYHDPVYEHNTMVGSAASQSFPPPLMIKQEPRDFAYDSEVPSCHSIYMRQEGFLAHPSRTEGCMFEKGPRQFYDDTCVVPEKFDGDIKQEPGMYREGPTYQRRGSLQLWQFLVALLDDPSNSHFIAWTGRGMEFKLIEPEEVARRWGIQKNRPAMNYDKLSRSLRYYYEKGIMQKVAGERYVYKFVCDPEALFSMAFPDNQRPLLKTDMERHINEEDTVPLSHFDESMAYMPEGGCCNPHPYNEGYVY
How it was run: as §1

GACCTG
binding signal (FLI1): 1.19 fold enrichment (6-mer frequency, TF over GST control)
binding signal (ELK1): 1.26 fold enrichment (6-mer frequency, TF over GST control)
binding signal (GABPA): 1.19 fold enrichment (6-mer frequency, TF over GST control)
binding signal (ERG): 1.26 fold enrichment (6-mer frequency, TF over GST control)
binding signal (ELF1): 1.27 fold enrichment (6-mer frequency, TF over GST control)
binding signal (EHF): 1.28 fold enrichment (6-mer frequency, TF over GST control)
binding signal (SPI1): 1.26 fold enrichment (6-mer frequency, TF over GST control)
binding signal (SPIB): 1.17 fold enrichment (6-mer frequency, TF over GST control)
binding signal (ELK3): 1.35 fold enrichment (6-mer frequency, TF over GST control)
binding signal (FEV): 1.32 fold enrichment (6-mer frequency, TF over GST control)
binding signal (ETV5): 1.28 fold enrichment (6-mer frequency, TF over GST control)
binding signal (HSF1): 1.01 fold enrichment (6-mer frequency, TF over GST control)
binding signal (SPIC): 1.24 fold enrichment (6-mer frequency, TF over GST control)
binding signal (ELF4): 1.28 fold enrichment (6-mer frequency, TF over GST control)
binding signal (ELK4): 1.29 fold enrichment (6-mer frequency, TF over GST control)
binding signal (ETV2): 1.45 fold enrichment (6-mer frequency, TF over GST control)
binding signal (ELF3): 1.2 fold enrichment (6-mer frequency, TF over GST control)
binding signal (ETV1): 1.21 fold enrichment (6-mer frequency, TF over GST control)

Reference: article PMC7862700, “An all-to-all approach to the identification of sequence-specific readers for epigenetic DNA modifications on cytosine”
